Results from PubChem BioAssay (EPA / NIEHS).
Values joined by “and” are separate entries in the source; they are usually repeats but may differ in a detail not shown here. Identical values can stand only once. Inconclusive results are not listed. More than one record can exist for a structure, and the calls need not agree. Active and inactive are the calls of the source. The calls were made as follows, unless noted: active = hit-call score of the fitted dose curve at least 0.9, where 1 is the maximum; inactive = score below 0.9.

How the values were obtained:
[1] = read-out: Monokine induced gamma interferon (MIG), CXCL9 (gene 4283); test: BSK_3C_MIG: BioMAP Diversity Plus: 3C Assay for Monokine induced gamma interferon (MIG) Biomarker Activity (AID 2283021); conditions: primary human endothelial cells (HUVEC); actives raise or lower the signal;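 as to AC50: MIG protein level measured by immunoassay in the treated endothelial cultures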
Outline: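 Primary human umbilical vein endothelial cells in the 3C system were exposed to chemical for 24 h, after which MIG was quantified by ELISA. Activity was fitted bidirectionally against DMSO as negative control and baseline.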

[2] = molecular target: human Vitamin D Receptor (VDR), VDR (gene 7421) (UniProt P11473); test: ATG_VDR_TRANS: Attagene TRANS-FACTORIAL HepG2 Assay for human Vitamin D Receptor (VDR) (AID 2283022; active = hit-call score of the fitted dose curve at least 0.9, where 1 is the maximum)
Sequence of human Vitamin D Receptor (VDR), VDR (gene 7421) (P11473 whole entry, looked up, the tested form may be a part): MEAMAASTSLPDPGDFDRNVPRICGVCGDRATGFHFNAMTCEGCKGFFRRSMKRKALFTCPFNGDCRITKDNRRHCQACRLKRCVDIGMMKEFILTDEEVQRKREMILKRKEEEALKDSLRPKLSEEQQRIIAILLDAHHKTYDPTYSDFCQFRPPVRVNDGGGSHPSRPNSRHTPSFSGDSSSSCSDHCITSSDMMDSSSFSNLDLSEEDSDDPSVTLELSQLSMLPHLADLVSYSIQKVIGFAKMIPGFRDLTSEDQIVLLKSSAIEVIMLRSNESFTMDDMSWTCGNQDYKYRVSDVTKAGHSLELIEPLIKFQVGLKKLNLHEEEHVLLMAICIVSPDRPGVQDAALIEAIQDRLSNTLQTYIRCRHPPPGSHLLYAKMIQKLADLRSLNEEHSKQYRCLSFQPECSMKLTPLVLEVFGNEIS
Outline: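 Steps: transfect HepG2 with GAL4-UAS-driven reporter constructs; dose compounds 24 h; isolate RNA, reverse-transcribe, PCR-amplify with 6-FAM-labelled primer extension and HpaI digestion; quantify fragments by capillary electrophoresis relative to DMSO.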

[3] = BSK_3C_SRB: Viability Assessment in the BioMAP Diversity Plus: 3C Assay (AID 2283023); conditions: primary human endothelial cells (HUVEC);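 also: cells read 24 h after compound dosing; fitted both ways against DMSO so a hit may be signal rise or drop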
Outline: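 Absorbance at 560 nm of sulforhodamine B-stained (0.1%) total protein served as a cytotoxicity readout in human umbilical vein endothelial cells, 24 h after chemical treatment. Signal was fitted bidirectionally relative to DMSO.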

[4] = read-out: Matrix Metallopeptidase 1 (MMP1), MMP1 (gene 4312); test: BSK_BE3C_MMP1: BioMAP Diversity Plus: BE3C Assay for Matrix Metallopeptidase 1 (MMP1) Biomarker Activity (AID 2283024); conditions: primary human bronchial epithelial cells; actives raise or lower the signal
Outline: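 Primary human bronchial epithelial cells were dosed with test chemicals, and MMP1 levels were measured by ELISA 24 h later. Data were fitted bidirectionally against DMSO as the negative control and activity baseline.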

[5] = BSK_3C_Vis: BioMAP Diversity Plus: 3C Assay for Morphology Visualization (AID 2283025); conditions: primary human endothelial cells (HUVEC);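 also: fitted both ways so gain or loss versus DMSO counts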
Outline: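 Human umbilical vein endothelial cells in the 3C system were imaged by light microscopy 24 h after chemical dosing to record cell morphology. Activity was fitted bidirectionally against DMSO as negative control and baseline; the endpoint serves as a background control.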

[6] = read-out: Pselectin, SELP (gene 6403); test: BSK_4H_Pselectin: BioMAP Diversity Plus: 4H Assay for Pselectin Biomarker Activity (AID 2283026); conditions: primary human endothelial cells (HUVEC); actives raise or lower the signal
Outline: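 Primary human umbilical vein endothelial cells were exposed to test chemical for 24 h, then cell-surface P-selectin was quantified by ELISA. Activity was fitted bidirectionally against DMSO as negative control and baseline.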

[7] = BSK_4H_SRB: Viability Assessment in the BioMAP Diversity Plus: 4H Assay (AID 2283027); conditions: primary human endothelial cells (HUVEC);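 also: cells exposed to compound for 24 h before staining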;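 as to AC50: curves fitted both ways versus DMSO so AC50 may be loss or gain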
Outline: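 Absorbance at 560 nm of SRB-stained total protein served as the viability read-out in confluent primary human umbilical vein endothelium 24 h after chemical treatment. Curves were fitted bidirectionally against DMSO as negative control.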

[8] = BSK_BE3C_SRB: Viability Assessment in the BioMAP Diversity Plus: BE3C Assay (AID 2283028); conditions: primary human bronchial epithelial cells;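 as to AC50: fitted both ways so AC50 may mark signal gain or loss versus DMSO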
Outline: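 Cells (human bronchial epithelial, primary) are treated with chemicals, and after 24 h the parallel cultures are fixed in 10% TCA. These are then stained with 0.1% SRB and read at 560 nm. Gain or loss of signal is fitted relative to DMSO.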

[9] = read-out: Thrombomodulin, THBD (gene 7056); test: BSK_3C_Thrombomodulin: BioMAP Diversity Plus: 3C Assay for Thrombomodulin Biomarker Activity (AID 2283029); conditions: primary human endothelial cells (HUVEC); actives raise or lower the signal
Outline: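 Primary human umbilical vein endothelial cells (3C system) were exposed to chemical for 24 h, then thrombomodulin levels were measured by ELISA. Activity was fitted bidirectionally against the DMSO negative control as baseline.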

[10] = read-out: Urokinase-type plasminogen activator receptor (uPAR), PLAUR (gene 5329); test: BSK_4H_uPAR: BioMAP Diversity Plus: 4H Assay for Urokinase-type plasminogen activator receptor (uPAR) Biomarker Activity (AID 2283030); conditions: primary human endothelial cells (HUVEC); actives raise or lower the signal
Outline: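 Cell-surface uPAR ELISA signal, measured 24 h after dosing human umbilical vein endothelial cells, was analyzed with bidirectional fitting relative to DMSO. Parallel SRB staining of total protein tracked overt cytotoxicity.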

[11] = read-out: Vascular endothelial growth factor receptor 2 (Homo sapiens) (UniProt P35968); test: BSK_4H_VEGFRII: BioMAP Diversity Plus: 4H Assay for Vascular endothelial growth factor receptor 2 (VEGFR2) Biomarker Activity (AID 2283031); conditions: primary human endothelial cells (HUVEC); actives raise or lower the signal;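 as to AC50: cell-surface VEGFR2 protein level quantified by ELISA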
Outline: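 ELISA read-out of VEGFRII in primary human umbilical vein endothelium, taken 24 h after chemical treatment. Responses are expressed relative to DMSO, with bidirectional fitting.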

[12] = read-out: Vascular cell adhesion molecule 1 (VCAM1), VCAM1 (gene 7412); test: BSK_4H_VCAM1: BioMAP Diversity Plus: 4H Assay for Vascular cell adhesion molecule 1 (VCAM1) Biomarker Activity (AID 2283033); conditions: primary human endothelial cells (HUVEC); actives raise or lower the signal
Outline: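 Primary human umbilical vein endothelial cells were exposed to chemicals for 24 h, after which VCAM-1 was quantified by ELISA. Responses were fitted bidirectionally against DMSO as negative control and activity baseline.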

[13] = read-out: Interferon-gamma inducible Protein 10 (IP10), CXCL10 (gene 3627); test: BSK_BE3C_IP10: BioMAP Diversity Plus: BE3C Assay for Interferon-gamma inducible Protein 10 (IP10) Biomarker Activity (AID 2283034); conditions: primary human bronchial epithelial cells; actives raise or lower the signal
Outline: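 Human primary bronchial epithelial cells were exposed to chemicals for 24 hours, after which IP-10 levels were measured by ELISA. Data were fitted bidirectionally against DMSO, which served as the negative control and activity baseline.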

[14] = read-out: Monokine induced gamma interferon (MIG), CXCL9 (gene 4283); test: BSK_BE3C_MIG: BioMAP Diversity Plus: BE3C Assay for Monokine induced gamma interferon (MIG) Biomarker Activity (AID 2283035); conditions: primary human bronchial epithelial cells; actives raise or lower the signal
Outline: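 MIG level was determined by ELISA after 24 h chemical treatment of primary human bronchial epithelial cells. Values were fitted bidirectionally with DMSO as the negative control and activity baseline.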

[15] = read-out: Transforming growth factor beta 1 (TGFb1), TGFB1 (gene 7040); test: BSK_BE3C_TGFb1: BioMAP Diversity Plus: BE3C Assay for Transforming growth factor beta 1 (TGFb1) Biomarker Activity (AID 2283036); conditions: primary human bronchial epithelial cells; actives raise or lower the signal
Outline: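 Human primary bronchial epithelial cells (BE3C system) were dosed with chemical and TGF-b1 levels measured by ELISA at 24 h. Activity was fitted bidirectionally relative to DMSO negative control as baseline.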

[16] = read-out: Plasminogen activator inhibitor-1 (PAI1), SERPINE1 (gene 5054); test: BSK_BE3C_PAI1: BioMAP Diversity Plus: BE3C Assay for Plasminogen activator inhibitor-1 (PAI1) Biomarker Activity (AID 2283037); conditions: primary human bronchial epithelial cells; actives raise or lower the signal
Outline: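 Human primary bronchial epithelial cells were exposed to chemical for 24 h, then PAI-1 was quantified by ELISA. Activity was fitted bidirectionally relative to the DMSO negative control baseline.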

[17] = read-out: urokinase plasminogen activator (uPA), PLAU (gene 5328); test: BSK_BE3C_uPA: BioMAP Diversity Plus: BE3C Assay for urokinase plasminogen activator (uPA) Biomarker Activity (AID 2283038); conditions: primary human bronchial epithelial cells; actives raise or lower the signal
Outline: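 Bronchial epithelial cells (human, primary); chemical 24 h; uPA by ELISA; bidirectional fit vs DMSO. SRB (0.1%, after 10% TCA fixation, 560 nm) in parallel cultures for cytotoxicity.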

[18] = read-out: Urokinase-type plasminogen activator receptor (uPAR), PLAUR (gene 5329); test: BSK_BE3C_uPAR: BioMAP Diversity Plus: BE3C Assay for Urokinase-type plasminogen activator receptor (uPAR) Biomarker Activity (AID 2283039); conditions: primary human bronchial epithelial cells; actives raise or lower the signal
Outline: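 Primary human bronchial epithelial cells were dosed with chemical and harvested 24 h later; uPAR was quantified by ELISA. Activity was fitted bidirectionally against DMSO as negative control and baseline.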

[19] = read-out: Interleukin-6 (IL6), IL6 (gene 3569); test: BSK_CASM3C_IL6: BioMAP Diversity Plus: CASM3C Assay for Interleukin-6 (IL6) Biomarker Activity for (AID 2283040); conditions: primary human coronary artery smooth muscle cells; actives raise or lower the signal
[20] = read-out: Human Leukocyte Antigen - DR isotype (HLADR), HLA-DRA (gene 3122); test: BSK_BE3C_HLADR: BioMAP Diversity Plus: BE3C Assay for Human Leukocyte Antigen - DR isotype (HLADR) Biomarker Activity (AID 2283032); conditions: primary human bronchial epithelial cells; actives raise or lower the signal
Outline: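 Human primary bronchial epithelial cells in the BE3C system were exposed to chemicals for 24 h, after which HLA-DR levels were quantified by ELISA. Activity was fitted bidirectionally, gain or loss of signal, against DMSO as negative control and baseline.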

Measured: AC50

N#CC(Br)(Br)C(N)=O
not listed: [20]
inactive: all other assays above

Cc1cc(N=Nc2ccccc2C)ccc1N
active: [3] 11.1 µM | [5] 39 µM | [6] 29.1 µM | [7] 5.17 µM | [9] 3 µM | [10] 1.95 µM | [12] 33.1 µM | [16] 12 µM
inactive: all other assays above

Clc1ccc(C(c2ccc(Cl)cc2)C(Cl)(Cl)Cl)cc1
active: [1] 34.5 µM | [3] 28.5 µM | [5] 37.3 µM | [7] 30.5 µM | [10] 31 µM | [11] 25.8 µM | [12] 25.9 µM
not listed: [6]
inactive: all other assays above

Nc1ccc(N=Nc2ccccc2)cc1
active: [3] 20 µM
not listed: [7]
inactive: all other assays above

CN(C)c1ccc(C(=O)c2ccc(N(C)C)cc2)cc1
active: [3] 3.55 µM | [5] 5.81 µM | [7] 1.56 µM
not listed: [20]
inactive: all other assays above

CNC(=O)Oc1cccc2c1OC(C)(C)C2
inactive: all assays above

O=[N+]([O-])C(Br)(CO)CO
active: [1] 34.9 µM | [3] 15.3 µM | [5] 37.5 µM | [6] 20 µM | [10] 31.7 µM | [12] 27.1 µM | [17] 4.02 µM
not listed: [7] | [20]
inactive: all other assays above

CCNS(=O)(=O)C(F)(F)C(F)(F)C(F)(F)C(F)(F)C(F)(F)C(F)(F)C(F)(F)C(F)(F)F
inactive: [1] | [2] | [3] | [4] | [5] | [8] | [9] | [10] | [11] | [14] | [17] | [18] | [19]
active: [3] 43.4 µM and 44.3 µM | [4] 4.99 µM and 11.3 µM | [8] 49.7 µM and 50.3 µM | [12] 19.3 µM and 16.9 µM and 25.2 µM | [13] 13.9 µM and 21.1 µM and 14 µM | [14] 44.4 µM and 29.5 µM | [15] 12 µM | [16] 19.3 µM and 4.88 µM and 4.37 µM | [17] 41.5 µM | [18] 21.2 µM and 30 µM

CC(C)(C)OOC(=O)c1ccccc1
not listed: [20]
inactive: all other assays above

[Cl-].[Cl-].[Hg+2]
active: [1] 30.9 µM | [3] 30.3 µM | [4] 31.4 µM | [5] 37.5 µM | [6] 33 µM | [7] 20 µM | [8] 34.7 µM | [10] 30 µM | [12] 29.7 µM | [13] 34.9 µM | [14] 36.5 µM | [15] 30.9 µM | [16] 30.9 µM | [17] 31.6 µM | [18] 31.5 µM | [19] 31.9 µM
inactive: [2] | [9] | [11]

c1ccc2c(c1)-c1cccc3cccc-2c13
not listed: [7] | [11]
inactive: all other assays above

Cc1ccc([N+](=O)[O-])cc1
inactive: all assays above

C1=Cc2cccc3cccc1c23
not listed: [20]
inactive: all other assays above
